# Laboratory results from paper PMC7862700, “An all-to-all approach to the identification of sequence-specific readers for epigenetic DNA modifications on cytosine”.
# Legend:
# Test in all cases: DAPPL (digital affinity profiling via proximity ligation, sequencing); 10 mM Tris-HCl pH 7.5, 50 mM NaCl, 1 mM DTT, 4% glycerol, room temperature, 30 min; GST-TFs on glutathione beads, 16-mer random dsDNA library, 0.1% formaldehyde crosslink after washing; high values mean tight binding
# Settings in all cases: protein: recombinant; tags: N-terminal GST; dsDNA, one strand shown
# [1] = target: T1, FLI1 (Homo sapiens, UniProt Q01543 1-452)
# T1 sequence: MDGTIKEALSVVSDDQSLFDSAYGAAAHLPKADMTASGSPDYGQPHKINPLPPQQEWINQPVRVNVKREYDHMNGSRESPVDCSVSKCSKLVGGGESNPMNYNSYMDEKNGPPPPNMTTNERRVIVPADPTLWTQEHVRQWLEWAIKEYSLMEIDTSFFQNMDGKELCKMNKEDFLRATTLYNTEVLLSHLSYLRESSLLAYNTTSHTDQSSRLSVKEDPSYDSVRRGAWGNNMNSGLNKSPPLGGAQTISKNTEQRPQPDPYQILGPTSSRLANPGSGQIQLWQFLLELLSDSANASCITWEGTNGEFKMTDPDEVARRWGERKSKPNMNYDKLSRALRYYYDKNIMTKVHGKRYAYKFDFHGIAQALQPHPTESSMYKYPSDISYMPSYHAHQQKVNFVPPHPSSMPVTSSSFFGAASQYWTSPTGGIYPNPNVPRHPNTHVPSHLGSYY
# How it was run: (§1)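 Pools were built from human transcription factors expressed in yeast as GST fusions, captured on glutathione beads and DNA-barcoded, along with a tag-only sample. Incubation with 200 nmole of a 16-mer random double-stranded DNA library lasted 30 min at room temperature in Tris/NaCl/DTT/glycerol buffer, and was followed by washing, 0.1% formaldehyde crosslinking, proximity ligation, PCR amplification and Illumina NextSeq500 sequencing. Binding signal is the quotient of each hexamer's read frequency for a factor and its frequency for the tag-only sample.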
# [2] = target: T2, GABPA (Homo sapiens, UniProt Q06546 1-454)
# T2 sequence: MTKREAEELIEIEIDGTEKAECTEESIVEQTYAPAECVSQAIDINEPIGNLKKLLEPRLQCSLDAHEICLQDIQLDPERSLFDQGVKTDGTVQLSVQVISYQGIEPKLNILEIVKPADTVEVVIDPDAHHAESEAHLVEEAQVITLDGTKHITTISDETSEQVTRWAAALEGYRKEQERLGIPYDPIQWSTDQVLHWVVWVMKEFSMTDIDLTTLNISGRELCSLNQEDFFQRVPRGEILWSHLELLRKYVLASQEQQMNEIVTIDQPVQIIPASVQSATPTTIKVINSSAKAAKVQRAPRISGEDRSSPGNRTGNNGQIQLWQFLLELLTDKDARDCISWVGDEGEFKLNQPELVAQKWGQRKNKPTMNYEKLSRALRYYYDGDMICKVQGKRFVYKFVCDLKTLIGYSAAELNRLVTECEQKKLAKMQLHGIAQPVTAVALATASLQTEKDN
# How it was run: as §1
# [3] = target: T3, ERG (Homo sapiens, UniProt P11308 1-479)
# T3 sequence: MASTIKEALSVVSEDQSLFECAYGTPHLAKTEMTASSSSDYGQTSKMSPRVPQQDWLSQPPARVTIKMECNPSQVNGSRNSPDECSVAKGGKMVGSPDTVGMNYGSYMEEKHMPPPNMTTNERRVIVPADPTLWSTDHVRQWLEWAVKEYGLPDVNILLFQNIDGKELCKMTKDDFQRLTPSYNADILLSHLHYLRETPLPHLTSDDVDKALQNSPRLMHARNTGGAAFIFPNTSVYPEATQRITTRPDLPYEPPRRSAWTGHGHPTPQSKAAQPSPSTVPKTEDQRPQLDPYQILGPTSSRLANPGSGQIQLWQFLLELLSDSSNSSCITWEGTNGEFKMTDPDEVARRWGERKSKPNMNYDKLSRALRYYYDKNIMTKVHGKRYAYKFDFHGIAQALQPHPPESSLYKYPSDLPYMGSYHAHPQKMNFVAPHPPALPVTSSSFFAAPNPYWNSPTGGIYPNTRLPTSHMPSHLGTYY
# How it was run: as §1
# [4] = target: ELF1 (Homo sapiens, UniProt P32519 1-619)
# How it was run: as §1
# [5] = target: T4, EHF (Homo sapiens, UniProt Q9NZC4 1-300)
# T4 sequence: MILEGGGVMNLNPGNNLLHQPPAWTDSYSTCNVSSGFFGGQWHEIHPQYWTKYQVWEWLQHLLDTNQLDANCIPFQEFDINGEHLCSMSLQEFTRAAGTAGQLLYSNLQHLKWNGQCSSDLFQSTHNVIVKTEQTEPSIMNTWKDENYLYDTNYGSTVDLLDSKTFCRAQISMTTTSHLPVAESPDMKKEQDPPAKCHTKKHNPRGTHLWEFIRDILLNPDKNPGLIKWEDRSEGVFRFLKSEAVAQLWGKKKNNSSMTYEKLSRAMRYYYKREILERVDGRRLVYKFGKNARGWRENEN
# How it was run: as §1
# [6] = target: SPI1 (Homo sapiens, UniProt P17947 1-270)
# How it was run: as §1
# [7] = target: SPIB (Homo sapiens, UniProt Q01892 1-262)
# How it was run: as §1
# [8] = target: T5, FEV (Homo sapiens, UniProt Q99581 1-238)
# T5 sequence: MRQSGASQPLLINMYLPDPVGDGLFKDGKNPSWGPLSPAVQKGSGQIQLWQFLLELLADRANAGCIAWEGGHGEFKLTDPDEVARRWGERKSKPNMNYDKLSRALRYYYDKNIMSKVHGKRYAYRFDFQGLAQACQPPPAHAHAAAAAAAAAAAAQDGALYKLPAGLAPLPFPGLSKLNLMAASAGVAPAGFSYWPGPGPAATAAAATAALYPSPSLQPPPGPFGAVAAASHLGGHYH
# How it was run: as §1
# [9] = target: ETV5 (Homo sapiens, UniProt P41161 1-510)
# How it was run: as §1
# [10] = target: ELF4 (Homo sapiens, UniProt Q99607 1-663)
# How it was run: as §1
# [11] = target: T6, ETV2 (Homo sapiens, UniProt O00321 1-342)
# T6 sequence: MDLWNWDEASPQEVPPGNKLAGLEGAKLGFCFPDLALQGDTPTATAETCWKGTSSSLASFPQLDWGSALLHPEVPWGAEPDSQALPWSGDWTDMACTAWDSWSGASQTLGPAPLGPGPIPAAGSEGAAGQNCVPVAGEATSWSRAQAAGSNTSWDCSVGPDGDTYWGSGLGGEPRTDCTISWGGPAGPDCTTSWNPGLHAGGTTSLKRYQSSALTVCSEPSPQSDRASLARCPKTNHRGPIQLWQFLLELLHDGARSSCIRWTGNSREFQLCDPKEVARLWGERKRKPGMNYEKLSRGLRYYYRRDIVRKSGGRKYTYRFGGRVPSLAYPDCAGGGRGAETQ
# How it was run: as §1
# [12] = target: T7, ELF3 (Homo sapiens, UniProt P78545 1-371)
# T7 sequence: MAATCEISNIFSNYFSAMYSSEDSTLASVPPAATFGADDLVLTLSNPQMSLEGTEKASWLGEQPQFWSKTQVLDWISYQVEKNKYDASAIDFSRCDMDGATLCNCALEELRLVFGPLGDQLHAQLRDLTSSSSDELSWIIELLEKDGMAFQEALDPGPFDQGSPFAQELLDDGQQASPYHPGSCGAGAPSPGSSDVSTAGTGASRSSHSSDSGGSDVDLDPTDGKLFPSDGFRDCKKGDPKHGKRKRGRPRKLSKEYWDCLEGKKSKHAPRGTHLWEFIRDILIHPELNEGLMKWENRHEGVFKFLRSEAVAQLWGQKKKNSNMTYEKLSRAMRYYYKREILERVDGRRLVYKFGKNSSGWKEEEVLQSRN
# How it was run: as §1
# [13] = target: ETV1 (Homo sapiens, UniProt P50549 1-477)
# How it was run: as §1
# [14] = target: T8, ERF (Homo sapiens, UniProt P50548 1-548)
# T8 sequence: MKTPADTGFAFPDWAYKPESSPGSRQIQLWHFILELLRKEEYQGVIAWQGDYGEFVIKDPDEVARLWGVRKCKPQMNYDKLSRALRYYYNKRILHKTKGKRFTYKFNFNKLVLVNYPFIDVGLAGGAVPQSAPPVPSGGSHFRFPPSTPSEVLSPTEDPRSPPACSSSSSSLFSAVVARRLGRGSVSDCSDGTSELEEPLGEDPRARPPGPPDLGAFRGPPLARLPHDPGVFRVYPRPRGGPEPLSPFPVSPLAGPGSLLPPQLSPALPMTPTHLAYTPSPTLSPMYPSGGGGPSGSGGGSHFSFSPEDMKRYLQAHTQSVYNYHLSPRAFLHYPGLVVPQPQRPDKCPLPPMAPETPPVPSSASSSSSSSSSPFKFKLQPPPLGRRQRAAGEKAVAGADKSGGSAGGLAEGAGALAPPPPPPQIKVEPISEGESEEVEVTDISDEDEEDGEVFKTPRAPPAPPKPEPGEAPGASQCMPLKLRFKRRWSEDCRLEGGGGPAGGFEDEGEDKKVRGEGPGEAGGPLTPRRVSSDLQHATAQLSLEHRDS
# How it was run: as §1
# [15] = target: T9, ETS2 (Homo sapiens, UniProt P15036 1-469)
# T9 sequence: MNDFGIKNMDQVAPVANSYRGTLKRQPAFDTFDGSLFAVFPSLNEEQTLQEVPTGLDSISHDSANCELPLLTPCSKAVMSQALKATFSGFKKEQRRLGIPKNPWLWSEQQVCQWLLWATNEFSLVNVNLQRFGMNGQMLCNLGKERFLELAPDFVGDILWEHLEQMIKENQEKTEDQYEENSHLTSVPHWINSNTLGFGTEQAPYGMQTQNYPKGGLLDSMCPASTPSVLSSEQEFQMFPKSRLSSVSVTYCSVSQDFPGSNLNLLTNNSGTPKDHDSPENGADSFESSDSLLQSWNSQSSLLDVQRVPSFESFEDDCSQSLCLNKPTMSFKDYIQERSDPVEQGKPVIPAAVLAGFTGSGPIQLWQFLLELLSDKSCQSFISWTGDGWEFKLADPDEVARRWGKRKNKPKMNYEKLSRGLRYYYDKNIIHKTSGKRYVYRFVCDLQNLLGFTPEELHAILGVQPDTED
# How it was run: as §1
# [16] = target: T10, ETV7 (Homo sapiens, UniProt Q9Y603 1-341)
# T10 sequence: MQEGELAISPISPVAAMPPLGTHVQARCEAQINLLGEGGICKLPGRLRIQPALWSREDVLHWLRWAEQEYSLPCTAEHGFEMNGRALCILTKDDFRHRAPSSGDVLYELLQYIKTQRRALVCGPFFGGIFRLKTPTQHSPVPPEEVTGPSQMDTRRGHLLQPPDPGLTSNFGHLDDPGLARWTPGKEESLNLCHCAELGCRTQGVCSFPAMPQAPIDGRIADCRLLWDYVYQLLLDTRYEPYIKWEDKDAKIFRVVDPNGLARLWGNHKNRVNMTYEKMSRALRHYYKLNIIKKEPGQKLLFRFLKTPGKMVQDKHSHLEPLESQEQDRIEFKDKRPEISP
# How it was run: as §1
# [17] = target: T11, ETV3 (Homo sapiens, UniProt P41162-2 1-143)
# T11 sequence: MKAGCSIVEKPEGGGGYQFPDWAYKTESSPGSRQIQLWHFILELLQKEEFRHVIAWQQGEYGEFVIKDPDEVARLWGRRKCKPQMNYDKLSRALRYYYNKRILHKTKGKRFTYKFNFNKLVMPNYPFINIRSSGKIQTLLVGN
# How it was run: as §1
# [18] = target: ETV6 (Homo sapiens, UniProt P41212 1-452)
# How it was run: as §1
# Chain of ELF1 (P32519 whole entry): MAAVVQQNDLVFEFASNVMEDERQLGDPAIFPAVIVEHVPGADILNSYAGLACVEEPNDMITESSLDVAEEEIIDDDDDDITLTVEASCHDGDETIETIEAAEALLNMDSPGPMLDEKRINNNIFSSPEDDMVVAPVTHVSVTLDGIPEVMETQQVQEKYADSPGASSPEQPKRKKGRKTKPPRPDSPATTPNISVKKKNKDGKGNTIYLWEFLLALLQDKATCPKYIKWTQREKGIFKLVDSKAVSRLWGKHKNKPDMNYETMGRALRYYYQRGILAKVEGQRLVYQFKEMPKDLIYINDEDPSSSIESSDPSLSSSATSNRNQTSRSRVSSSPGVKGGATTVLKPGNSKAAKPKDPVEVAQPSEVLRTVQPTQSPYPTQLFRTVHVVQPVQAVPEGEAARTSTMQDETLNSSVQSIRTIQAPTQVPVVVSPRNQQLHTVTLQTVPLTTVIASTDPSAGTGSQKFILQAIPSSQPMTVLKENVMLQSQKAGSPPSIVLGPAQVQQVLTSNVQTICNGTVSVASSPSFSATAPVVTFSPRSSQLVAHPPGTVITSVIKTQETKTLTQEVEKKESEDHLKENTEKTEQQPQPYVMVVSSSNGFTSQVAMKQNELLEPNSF
# Chain of ETV1 (P50549 whole entry): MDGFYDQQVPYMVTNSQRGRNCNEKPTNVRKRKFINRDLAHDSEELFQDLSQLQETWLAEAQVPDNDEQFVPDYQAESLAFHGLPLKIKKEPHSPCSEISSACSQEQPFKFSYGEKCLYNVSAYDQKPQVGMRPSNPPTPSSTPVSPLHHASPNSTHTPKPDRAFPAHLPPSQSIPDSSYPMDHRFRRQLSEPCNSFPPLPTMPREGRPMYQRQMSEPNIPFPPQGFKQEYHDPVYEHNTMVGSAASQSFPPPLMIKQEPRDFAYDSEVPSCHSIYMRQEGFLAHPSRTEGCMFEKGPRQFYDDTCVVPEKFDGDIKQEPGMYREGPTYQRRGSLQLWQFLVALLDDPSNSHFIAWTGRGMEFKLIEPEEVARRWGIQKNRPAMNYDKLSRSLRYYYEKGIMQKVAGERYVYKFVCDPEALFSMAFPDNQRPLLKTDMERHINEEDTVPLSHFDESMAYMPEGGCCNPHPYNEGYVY
# Chain of ETV5 (P41161 whole entry): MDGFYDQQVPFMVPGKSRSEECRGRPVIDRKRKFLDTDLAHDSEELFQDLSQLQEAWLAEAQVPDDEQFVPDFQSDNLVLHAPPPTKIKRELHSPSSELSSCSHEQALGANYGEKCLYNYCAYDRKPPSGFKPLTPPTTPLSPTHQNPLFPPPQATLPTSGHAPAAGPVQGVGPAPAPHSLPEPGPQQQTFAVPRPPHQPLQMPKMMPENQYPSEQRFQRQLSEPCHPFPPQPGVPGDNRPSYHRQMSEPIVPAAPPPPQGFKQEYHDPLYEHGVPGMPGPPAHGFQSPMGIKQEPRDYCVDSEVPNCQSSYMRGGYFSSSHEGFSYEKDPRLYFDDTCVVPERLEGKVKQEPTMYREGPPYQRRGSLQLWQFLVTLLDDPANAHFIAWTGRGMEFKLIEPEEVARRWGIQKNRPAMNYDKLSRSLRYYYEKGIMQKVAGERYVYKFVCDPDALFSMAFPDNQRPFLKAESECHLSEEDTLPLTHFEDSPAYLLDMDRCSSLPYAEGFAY
# Chain of ELF4 (Q99607 whole entry): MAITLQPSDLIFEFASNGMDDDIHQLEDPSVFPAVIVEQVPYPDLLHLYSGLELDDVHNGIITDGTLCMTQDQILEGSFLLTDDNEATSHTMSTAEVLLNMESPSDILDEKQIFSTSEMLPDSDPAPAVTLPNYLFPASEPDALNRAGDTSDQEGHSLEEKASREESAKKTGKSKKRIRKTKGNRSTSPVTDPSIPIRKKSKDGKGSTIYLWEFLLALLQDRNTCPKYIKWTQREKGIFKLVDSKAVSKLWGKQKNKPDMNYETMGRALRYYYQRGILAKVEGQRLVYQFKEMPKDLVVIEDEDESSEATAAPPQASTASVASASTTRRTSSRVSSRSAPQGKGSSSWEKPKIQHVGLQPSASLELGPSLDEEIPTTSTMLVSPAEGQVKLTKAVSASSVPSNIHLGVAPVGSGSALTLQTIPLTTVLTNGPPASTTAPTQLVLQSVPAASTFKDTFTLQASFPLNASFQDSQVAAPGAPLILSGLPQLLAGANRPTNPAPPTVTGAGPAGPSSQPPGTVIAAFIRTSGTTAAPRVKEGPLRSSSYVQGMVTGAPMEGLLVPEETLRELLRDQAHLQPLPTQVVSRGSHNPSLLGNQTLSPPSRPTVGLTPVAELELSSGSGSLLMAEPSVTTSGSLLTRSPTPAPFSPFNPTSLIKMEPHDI
# Chain of SPIB (Q01892 whole entry): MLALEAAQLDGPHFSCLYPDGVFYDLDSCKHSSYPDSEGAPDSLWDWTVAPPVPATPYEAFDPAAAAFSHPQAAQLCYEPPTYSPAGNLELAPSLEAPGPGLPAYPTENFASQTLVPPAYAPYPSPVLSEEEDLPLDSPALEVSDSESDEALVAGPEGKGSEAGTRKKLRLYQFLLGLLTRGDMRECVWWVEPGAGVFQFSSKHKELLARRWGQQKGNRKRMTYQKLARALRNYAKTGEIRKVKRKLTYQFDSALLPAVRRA
# Chain of ETV6 (P41212 whole entry): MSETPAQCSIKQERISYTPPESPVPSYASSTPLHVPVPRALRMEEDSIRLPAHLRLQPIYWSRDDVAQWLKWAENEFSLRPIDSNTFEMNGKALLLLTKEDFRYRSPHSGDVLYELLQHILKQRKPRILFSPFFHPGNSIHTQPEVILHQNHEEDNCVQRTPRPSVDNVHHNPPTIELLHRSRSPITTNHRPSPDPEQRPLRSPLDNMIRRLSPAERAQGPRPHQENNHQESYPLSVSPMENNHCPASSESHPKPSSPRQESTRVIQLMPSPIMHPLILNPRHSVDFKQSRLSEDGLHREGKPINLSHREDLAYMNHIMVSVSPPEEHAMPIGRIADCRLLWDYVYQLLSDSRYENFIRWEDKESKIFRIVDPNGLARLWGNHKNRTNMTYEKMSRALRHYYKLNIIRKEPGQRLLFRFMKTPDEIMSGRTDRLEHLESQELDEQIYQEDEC
sequence,measurement,setting,value
CGCTAT,binding signal,[1],"1.13 fold enrichment (6-mer frequency, TF over GST control)"
same,binding signal,[2],"1.07 fold enrichment (6-mer frequency, TF over GST control)"
same,binding signal,[3],"1.09 fold enrichment (6-mer frequency, TF over GST control)"
same,binding signal,[4],"1.09 fold enrichment (6-mer frequency, TF over GST control)"
same,binding signal,[5],"1.06 fold enrichment (6-mer frequency, TF over GST control)"
same,binding signal,[6],"1.11 fold enrichment (6-mer frequency, TF over GST control)"
same,binding signal,[7],"1.12 fold enrichment (6-mer frequency, TF over GST control)"
same,binding signal,[8],"1.04 fold enrichment (6-mer frequency, TF over GST control)"
same,binding signal,[9],"1.1 fold enrichment (6-mer frequency, TF over GST control)"
same,binding signal,[10],"1.15 fold enrichment (6-mer frequency, TF over GST control)"
same,binding signal,[11],"1.15 fold enrichment (6-mer frequency, TF over GST control)"
same,binding signal,[12],"1.01 fold enrichment (6-mer frequency, TF over GST control)"
same,binding signal,[13],"1.09 fold enrichment (6-mer frequency, TF over GST control)"
same,binding signal,[14],"1.16 fold enrichment (6-mer frequency, TF over GST control)"
same,binding signal,[15],"1.03 fold enrichment (6-mer frequency, TF over GST control)"
same,binding signal,[16],"1.25 fold enrichment (6-mer frequency, TF over GST control)"
same,binding signal,[17],"1.14 fold enrichment (6-mer frequency, TF over GST control)"
same,binding signal,[18],"1.09 fold enrichment (6-mer frequency, TF over GST control)"
